Source: PubChem BioAssay
A selection: hits, their analogues and other compounds. The true share with any hit is near 3.5%.
Rv3671c inh: inhibitors of M. tuberculosis serine protease Rv3671c; P9WHR9; inhibition, % at 5.96 µM; 320,000 compounds, 0.048% hits; AID 2606; in the data active = inhibition above about 38%;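 note: extracellular domain of Rv3671c used as enzyme; 0% = enzyme with DMSO and 100% = no enzyme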
FBA Mtb inh: inhibitors of M. tuberculosis fructose-bisphosphate aldolase. P9WQA3. purified M. tuberculosis FBA, fluorescence read-out. inhibition, % at 1 µM. 360,000 compounds, 2.3% hits. AID 588726;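 note: 0% = vehicle and 100% = reference inhibitor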
Target sequence (P9WQA3 whole entry, looked up): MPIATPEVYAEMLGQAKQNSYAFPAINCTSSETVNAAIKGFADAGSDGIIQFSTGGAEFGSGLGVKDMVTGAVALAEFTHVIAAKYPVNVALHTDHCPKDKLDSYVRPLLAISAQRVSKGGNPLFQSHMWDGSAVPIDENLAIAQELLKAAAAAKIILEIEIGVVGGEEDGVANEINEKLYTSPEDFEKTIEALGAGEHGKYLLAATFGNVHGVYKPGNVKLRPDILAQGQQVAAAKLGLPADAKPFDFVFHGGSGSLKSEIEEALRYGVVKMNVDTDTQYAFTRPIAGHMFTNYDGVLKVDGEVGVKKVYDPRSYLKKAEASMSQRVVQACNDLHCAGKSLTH
GDH-TPI counter-1: GDH-TPI coupled enzyme inhibition counter-screen; GDH-TPI coupled enzyme counterscreen, NADH absorbance; inhibition, % at 4.8 µM; 360,000 compounds, 1.2% hits; in the data active = inhibition above about 30%;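 note: 0% = DMSO wells and 100% = wells lacking the enzyme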
FadD28 FP inh: blocks FadD28 binding to the bisubstrate probe; fluorescence polarization; inhibition, % at 12.5 µM; 360,000 compounds, 0.22% hits; in the data active = inhibition above about 8.5%, passing the limit was not always enough
Mtb UGM inh: inhibitors of M. tuberculosis UDP-galactopyranose mutase; purified UGM, fluorescence polarization probe displacement; inhibition, % at 10 µM; 320,000 compounds, 0.06% hits; AID 504406; in the data active = inhibition above about 10%, passing the limit was not always enough
Mtb hypoxia inh: inhibitors of hypoxia-regulated fluorescent reporter in Mycobacterium tuberculosis; M. tuberculosis hypoxia-regulated fluorescent reporter, fluorescence; fluorescence inhibition, % (test concentration not listed); 300,000 compounds, 0.1% hits; AID 1159583; in the data active = fluorescence inhibition mostly above about 23%, no sharp cut-off; inactive = mostly below about 17%
Mtb FBA inh conf: confirmation of M. tuberculosis fructose-bisphosphate aldolase inhibitors; shares compounds with FBA Mtb inh; purified M. tuberculosis FBA, fluorescence read-out; inhibition, % at 1 µM; 5,600 compounds, 78% hits;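 note: 0% = vehicle wells and 100% = reference inhibitor wells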
GDH-TPI counter-2: counter-screen for M. tuberculosis FBA inhibitors: GDH-TPI coupled enzyme inhibition | shares compounds with FBA Mtb inh | GDH-TPI coupled enzyme counterscreen, fluorescence | inhibition, % at 1 µM | 5,600 compounds, 81% hits | AID 652141; in the data active = inhibition above about 10%
GDH-TPI dose: inhibits GDH-TPI coupling enzymes in dose response; shares compounds with FBA Mtb inh; GDH-TPI coupled enzyme assay, fluorescence, artifact counterscreen; IC50, µM; 170 compounds, 79% hits; call rule not given here
An asterisk follows results filed as active; / = no result shown; + = active, no number. Cut-off read from the data, not from the text of the source, unless noted: active = inhibition above about 27%; inactive = the rest.

SMILES	Rv3671c inh	FBA Mtb inh	GDH-TPI counter-1	FadD28 FP inh	Mtb UGM inh	Mtb hypoxia inh	Mtb FBA inh conf	GDH-TPI counter-2	others
Cc1cn2nc(N)c3ccccc3c2n1	4	42*	1	1	1	5	+	+
Cc1c(Nc2c3ccccc3nc3ccccc23)c(=O)n(-c2ccccc2)n1C	-3	109*	6	-1	2	0	-2	-1
Cc1cc(OC(C)C(=O)NCc2ccccn2)c2c(C)c(Cc3ccccc3)c(=O)oc2c1 (centres undefined)	-4	4	9	-2	-2	8	/	/
CC1(C)CC(NC(=O)COc2ccc3c4c(c(=O)oc3c2)CCCC4)CC(C)(C)N1	0	52*	17	-1	0	4	+	+
CCc1cc(=O)oc2c(C)c(OCC(=O)NC3CC(C)(C)NC(C)(C)C3)ccc12	-2	37*	18	0	-3	-12	139*	124*
OCc1ccccc1-c1nc(NCc2ccccc2)nc2ccsc12	/	63*	15	-2	/	/	8	4
C=CCNc1nc(Nc2ccc(-c3nc4ccccc4o3)cc2)nc(N2CCOCC2)n1	-57	97*	35*	-1	0	14	19	-4	GDH-TPI dose=0.49*
CCN(CC)c1ccc(/C=N/NC(=O)c2c[nH]c3ccccc23)cc1	25	24	30	2	1	/	/	/
COc1ccc2[nH]c3c(=O)n(Cc4ccncc4)cnc3c2c1	2	101*	0	-5	1	5	20	5	GDH-TPI dose=1.9*
CC(NC(=O)c1ccccc1NS(C)(=O)=O)c1ccccc1 (centres undefined)	-1	42*	7	-2	0	/	133*	106*
CCc1ccc(NC(=O)NNC(=O)c2ccc3ccccc3c2O)cc1	/	36*	18	2	1	13	+	190*
Cc1ccc(-n2nc(C)c3c(C)c(CCC(=O)O)c(C)nc32)cc1	4	68*	2	-3	-4	15	184*	117*
COc1cccc(Cn2c3ccc(NC(=O)Cc4ccccc4C)cc3c(=O)n2C)c1	/	89*	3	1	/	/	+	+
CCN(Cc1cn2cccnc2n1)C1CCCCC1	-2	109*	-5	-4	1	2	-4	-2
CCOc1ccc2[nH]c(C)c(CN3CCN(CC)CC3)c(=O)c2c1	-5	6	13	-2	0	10	/	/
CC(=NNC(=O)CN1CCCCC1)c1ccccc1O	/	/	/	/	/	4	/	/
COc1ccc2nc(-c3ccccc3)cc(C(=O)OCC(=O)N3CC(C)OC(C)C3)c2c1 (centres undefined)	-30	110*	10	0	0	2	38*	30*
CC(=NNc1ccc([N+](=O)[O-])cc1)c1ccc(-n2nncc2C(C)(C)C)cc1	/	/	/	/	/	6	/	/
Br/C(C=NN1CCN(Cc2ccccc2)CC1)=C/c1ccccc1	/	/	/	/	/	-6	/	/
N#Cc1c(N2CCCCC2)nc(N)c2c(N)nc3c(c12)CC(c1ccccc1)O3 (centres undefined)	3	30*	16	-2	1	/	122*	102*
Cc1ccccc1C1C2=C(Nc3[nH]n(-c4ccccc4)c(=O)c31)c1ccccc1C2=O (centres undefined)	-8	/	/	/	2	/	/	/
CCOC(=O)[C@]12Cc3ccccc3C1N(Cc1ccccc1)C(=O)c1ccccc12 (some centres undefined)	/	/	/	/	/	8	/	/
Cc1nc(NCc2ccco2)c2c3c(sc2n1)CCC3	-6	4	-5	-3	4	/	/	/
O=C(COc1ccc2c(c1)C(=O)CC1(CCCCC1)O2)NCc1ccccc1	2	36*	2	-1	1	7	62*	48*
CCN(C(=O)COC(=O)Cc1cccc2ccccc12)C1CCS(=O)(=O)C1 (centres undefined)	-7	0	1	-1	2	11	/	/
SMILES	Rv3671c inh	FBA Mtb inh	GDH-TPI counter-1	FadD28 FP inh	Mtb UGM inh	Mtb hypoxia inh	Mtb FBA inh conf	GDH-TPI counter-2	others
COC(=O)C1=C(C(=O)OC)C2N(Cc3ccccc3)c3ccccc3[C@@]23CC(C(=O)OC)N(C(=O)CC(C)C)C3=N1 (some centres undefined)	/	/	/	/	/	9	/	/
CN(C)CCCNC(=O)C=Cc1ccc2c(c1)OCO2	/	/	/	/	/	6	/	/
Cn1c(CCc2ccc(N)cc2)nc2ccccc21	3	0	-2	-3	-2	14	/	/
O=C(NN=Cc1ccc(-c2cccc(C(F)(F)F)c2)o1)c1cccc(F)c1	/	/	/	/	/	4	/	/
OC1CCC(Nc2ccn3nc(-c4cccc(OCc5ccccc5)c4)cc3n2)CC1 (centres undefined)	/	29*	8	-6	/	/	54*	39*
CN(C)c1oc(/C=C/c2ccccc2)nc1C#N	4	/	24	-3	1	3	/	/
O=c1c(CO)cc(CO)cc(CO)c1O	-4	-5	26	0	2	10	/	/
COc1ccc2c(c1)cc(C(=O)N[C@@H](Cc1ccccc1)C(=O)N[C@@H](C)C(=O)O)n2C	1	59*	15	0	3	-11	31*	9	GDH-TPI dose=2.5*
O=c1c2c(nc3c(-c4ccc(Cl)cc4)c[nH]n13)CCC2	5	44*	5	-5	1	-1	32*	28*
CCCN1CCN(CCCNC(=O)c2cc3c(=O)[nH]c4ccccc4c3s2)CC1	-1	47*	5	-2	1	10	91*	76*
Cc1nn(-c2ccccn2)c2c1-c1nc(N)ncc1CC2	1	30*	4	-3	-1	/	9	-1
Cc1ccc(-c2cc(C(=O)N3CCCC(C(F)(F)F)C3)c3ccccc3n2)o1 (centres undefined)	-9	87*	6	-3	3	5	161*	90*
O=C(O)CC1S/C(=N/N=Cc2ccc(-c3ccc(Cl)c([N+](=O)[O-])c3)o2)NC1=O (centres undefined)	/	/	/	/	/	14	/	/
